Screening results: PubChem BioAssay, National Center for Advancing Translational Sciences (NCATS)
Only some compounds are listed: those with a hit (about 1.6% of all), similar ones and a draw of the others.
IMPase cell inh: qHTS Assay for Identifying the Cell-Membrane Permeable IMPase Inhibitors. inhibition (IP1 accumulation), % at 46.1 µM. Inositol monophosphatase 1 (Rattus norvegicus), P97697. 120,000 tested, under 10 active. CHO-M1 cells, IP1 accumulation, HTRF TR-FRET ratio. AID 901, 2007; active means well fitted curve in the direction sought with a large enough effect in the signal ratio, not every such curve was filed as active; inconclusive means small, poorly fitted or top-dose-only effect, or a change in a side signal; inactive means no such curve, though single readings can be large or run the other way; the % refers to the signal ratio;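 further: cells stimulated with carbachol in lithium chloride buffer; higher means more IMPase inhibition seen as more IP1 and lower FRET ratio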
Target sequence (P97697 whole entry, looked up): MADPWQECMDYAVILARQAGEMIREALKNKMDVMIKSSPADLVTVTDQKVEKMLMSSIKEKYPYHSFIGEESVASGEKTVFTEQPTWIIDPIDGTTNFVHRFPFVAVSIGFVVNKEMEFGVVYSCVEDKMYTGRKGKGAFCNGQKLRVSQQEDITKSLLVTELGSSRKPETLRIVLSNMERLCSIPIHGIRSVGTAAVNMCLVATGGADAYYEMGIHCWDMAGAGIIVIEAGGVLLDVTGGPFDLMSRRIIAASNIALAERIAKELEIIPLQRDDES
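Elevated IP1 in lysates lowers TR-FRET signal (665/620 ratio and 620 channel reported). Cells were CHO-M1, given carbachol (50 uM as added) plus 50mM LiCl, pH 7.4, 30 min, 37C; compounds titrated up to 46 uM; AC50 by Hill equation.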
HttQ103 aggreg: qHTS Multiplex Assay to Identify Dual Action Probes in a Cell Model of Huntington: Aggregate Formation (GFP) | PC12 HttQ103-GFP aggregates, Acumen cytometry, 40 h | Potency, µM (titrated, usually from 46.1 µM), actives largely listed as inhibitors | 1.1% of 220,000 active; further: nearly all actives have a fitted effect of over 60% in size
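Ecdysone-promoter PC12 model expressing HTT exon 1 Q103 fused to GFP, induced by tebufenozide at 100 nM final. Compounds titrated; aggregates sized 1–25 µm scored on a 488 nm laser cytometer.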
LMNA splice mod: qHTS Assay for Modulators of Lamin A Splicing; HeLa LMNA splicing GFP/RFP minigene ratio, 48 h; Potency, µM (series often up to 46.1 µM), hits mostly inhibitors; 0.01% of 200,000 active; AID 1487, 2009; active means well fitted inhibition curve with a large enough effect in the signal ratio, with a control signal flat, not every such curve was filed as active; inconclusive means small, poorly fitted or top-dose-only effect, or effect the other way, or a change in a side signal; the % refers to the signal ratio
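Read-out is the ratio of GFP to DsRed2 object intensity, acquired by 488 nm laser-scanning cytometry on HeLa lamin A-EGFP minigene reporter cells. Compound incubation 48 hrs at 37 °C in Opti-MEM with 2% FBS; DMSO 0.5% final.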
HTT ATP protect: qHTS Multiplex Assay to Identify Dual Action Probes in a Cell Model of Huntington: Cytoprotection (ATP); PC12 HTT-Q103 induced, cytoprotection, ATP luminescence, 40 h; Potency, µM (highest dose often 56.4 µM), actives largely listed as activators; 0.14% of 230,000 active; AID 1471, 2008; further: nearly all actives have a fitted effect of over 45% in size
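PC12 cells with ecdysone-inducible HTT exon 1 Q103-GFP, induced with 100 nM tebufenozide and co-treated with library compounds in a dose series (1536-well, 1500 cells/well). Cytoprotection read as ATP content by ATPlite luminescence.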
NPSR antag: qHTS Assay for Antagonists of the Neuropeptide S Receptor: cAMP Signal Transduction; Q6W5P4; CHO-NPSR cells, cAMP TR-FRET, antagonist mode; Potency, µM (titrated, usually from 38.3 µM), usual class: inhibitors; 1% of 220,000 active; further: nearly all actives have a fitted effect of over 50% in size
Target sequence (Q6W5P4 whole entry, looked up): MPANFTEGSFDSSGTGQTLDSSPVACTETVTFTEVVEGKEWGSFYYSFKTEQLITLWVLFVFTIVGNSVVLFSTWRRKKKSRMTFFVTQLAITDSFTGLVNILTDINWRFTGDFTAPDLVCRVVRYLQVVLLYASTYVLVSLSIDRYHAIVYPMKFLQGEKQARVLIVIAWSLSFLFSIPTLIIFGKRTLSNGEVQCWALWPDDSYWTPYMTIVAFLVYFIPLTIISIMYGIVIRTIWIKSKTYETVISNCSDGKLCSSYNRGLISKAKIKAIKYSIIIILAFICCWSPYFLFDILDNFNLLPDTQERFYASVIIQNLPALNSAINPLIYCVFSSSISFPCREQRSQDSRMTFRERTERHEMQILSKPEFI
IMPase Li cell: qHTS Assay for Identifying the Cell-Membrane Permeable IMPase Inhibitors: Potentiation with Lithium; CHO-M1 cells, IP1 TR-FRET (IP-One), carbachol + lithium; Potency, µM (doses to about 59.4 µM), actives largely listed as inhibitors; 0.35% of 210,000 active;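 further: IP1 builds up when IMPase is blocked and the TR-FRET signal falls; nearly all actives have a fitted effect of over 50% in size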
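Lithium-sensitised IP1 accumulation assay; M1-expressing CHO cells treated 30 min at 37C with compound. Competitive antibody detection by time-resolved FRET followed a 10 min room-temperature lysis step.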
Numbers stand for hits; n = inactive; u = inconclusive; x = no result shown; [ ] = dose if it differs, or a comment. Unless noted, the call rests on the fitted dose curve; in most records, active means well fitted curve in the direction sought with a large enough effect; inconclusive means small, poorly fitted or top-dose-only effect, or another doubt; inactive means no such curve, though single readings can be large; an effect the other way counts as inactive or inconclusive.

SMILES | IMPase cell inh | HttQ103 aggreg | LMNA splice mod | HTT ATP protect | NPSR antag | IMPase Li cell
CC(C)OCCCNC(=O)c1c(N)n(Cc2cccs2)c2nc3ccccc3nc12 | n | 28µM | u | n | 10µM | n
CCCCCCCSc1cc(OC)c(CCN(C)C)cc1OC | n | 10µM | u | n | u | n
CCCCCSc1cc(OC)c(CCN)cc1OC | n | n | n | n | n | n
C=C[C@@H]1CN2CC[C@H]1C[C@H]2[C@@H](O)c1ccnc2ccccc12 | x | x | x | n | x | x
CC(=O)N1C[C@@H]2C[C@H](C1)c1cccc(=O)n1C2 | x | x | x | n | x | x
CCCCn1c(O)c(C(CC)=NCc2ccc3c(c2)OCO3)c(=O)[nH]c1=O | n | 25µM | n | n | n | n
O=C1C=C2C=CC3C[C@@]2(O1)C1CCCCN31 (some centres undefined) | x | x | x | 1.6µM | x | n
O=C1C=C2C=C[C@H]3C[C@]2(O1)[C@@H]1CCCCN13 | x | x | u | x | n | n
COC(=O)C1CN(C#N)N(c2ccc(Cl)cc2)C12c1ccccc1-c1ccccc12 (centres undefined) | n | u | u | n[10 µM] | 7.9µM | n
C[C@H]1CC[C@@H]2[C@@H](C)C(=O)O[C@H]3O[C@@]4(C)CC[C@@H]1[C@]32OO4 | x | x | x | n | x | x
CCCN1CCc2cccc3c2[C@@H]1Cc1ccc(O)c(O)c1-3 | n | x | x | n[1.9 µM] | x | x
CN1CCN(c2ccc(S(C)(=O)=O)cc2[N+](=O)[O-])CC1 | x | n | n | n[10 µM] | n | n
c1ccc2c(c1)OCC(C1=NCCN1)O2 (centres undefined) | x | n | u | 16µM | n | n
O=C(c1ccccc1)c1cn(CC(=O)N2CCCc3ccccc32)c2ccccc12 | n | n | n | n[10 µM] | 10µM | n
C[C@@]12CC[C@H]3[C@@H](CCC4=CC(=O)CC[C@]43C)[C@H]1CCC2=O | x | x | x | n[1.9 µM] | x | x
CCOC(=O)c1ccc(NC(=O)c2c(O)[nH]c(=O)[nH]c2=O)cc1 | n | 3.5µM | u | n | n | u
COc1cc2c(cc1OC)[C@]13CC[N@+]4(C)CC5=CCO[C@H]6CC(=O)N2[C@@H]1[C@@H]6[C@@H]5C[C@]34O | x | x | x | n[10 µM] | x | x
C[C@@]12CC[C@H](O)C[C@@H]1CC[C@H]1[C@H]2C[C@@H](O)[C@]2(C)[C@@H](C3=CC(=O)OC3)CC[C@@]12O | x | x | x | n | x | x
O=C(Oc1c(Br)cc(Br)c2cccnc12)N1CCCCC1 | x | n | x | n | u | 13µM
CC(C)(C)[C@@]1(O)C[C@@H]2OC(=O)C[C@@]23C(=O)O[C@H]2OC(=O)[C@@H](O)[C@]231 | x | x | x | n | x | x
CC1CCCN(CC(=O)N2CCCc3ccccc32)C1 (centres undefined) | n | n | n | n[10 µM] | n | n
CCc1cccc(NC(=O)Cn2c(=O)oc3cc(S(=O)(=O)N4CCOCC4)ccc32)c1 | n | 2.2µM | u | n | n | n
Cc1cc(OC(=O)c2ccco2)c2c3c(c(=O)oc2c1)CCCC3 | n | 13µM | u | n | n | n
O=c1cccc2n1C[C@@H]1C[C@H]2CN2CCCC[C@H]12 | x | x | x | n | x | x
C=CCN1CC[C@]23c4c5ccc(O)c4O[C@@H]2/C(=N/NC(=O)c2ccccc2)CC[C@@]3(O)[C@H]1C5 | n | x | x | n[1.9 µM] | x | x
SMILES | IMPase cell inh | HttQ103 aggreg | LMNA splice mod | HTT ATP protect | NPSR antag | IMPase Li cell
O=[N+]([O-])/C=C/c1c(OCc2ccccc2)ccc2ccccc12 | n | u | u | n | 6.3µM | n
c1ccc2cc(C3N4CCCN34)ccc2c1 (centres undefined) | x | n | x | 4µM | n | n
Nc1ccccc1-[n+]1c(-c2ccccc2)cc(-c2ccccc2)cc1-c1ccccc1 | x | n[9.22 µM] | x | n[10 µM] | n | x
NC(N)=NN=C(/C=C/c1ccc([N+](=O)[O-])o1)/C=C/c1ccc([N+](=O)[O-])o1 | x | 10µM | x | n | x | x
CN1CCN(c2ccc([N+](=O)[O-])c3no[n+]([O-])c23)CC1 | x | u | x | n[10 µM] | 10µM | x
CC(C)[C@@]1(NC(=O)[C@H]2C[C@H]3c4cccc5[nH]cc(c45)C[C@@H]3N(C)C2)O[C@]2(O)[C@H]3CCCN3C(=O)[C@H](Cc3ccccc3)N2C1=O | x | x | x | n[1.9 µM] | x | x
C[n+]1c(-c2ccccc2)cc(CCCCc2cc(-c3ccccc3)[n+](C)c(-c3ccccc3)c2)cc1-c1ccccc1 | x | 22µM | n | n[10 µM] | u | n
C[C@@H]1CCC/C=C\[C@H]2C[C@H](O)C[C@@H]2[C@H](O)/C=C\C(=O)O1 | x | x | x | n | x | x
NNc1c(C(N)=O)c2c(N)ncnc2n1[C@@H]1O[C@H](CO)[C@@H](O)[C@@H]1O | x | x | x | n[10 µM] | x | x
CC[C@@H]1CN2CC[C@@H]1C[C@H]2[C@@H](O)c1ccnc2ccc(OC)cc12 | x | x | x | n | x | x
O=C1C=C2C=C[C@H]3C[C@@]2(O1)[C@H]1CCCCN31 | n | x | u | 6.3µM | x | n
Cc1ccc(N2C(=O)NC(=O)/C(=C\C=C\c3ccco3)C2=O)cc1C | x | n | u | n[0.074 µM] | 13µM | n
COC(=O)C[C@](O)(CCCC(C)(C)O)C(=O)O[C@@H]1C(OC)=C[C@]23CCCN2CCc2cc4c(cc2[C@H]13)OCO4 | n | 0.16µM | x | n | x | n
CCCNC(=O)c1c(N)n(Cc2ccco2)c2nc3ccccc3nc12 | n | n | n | n | u | n
CNc1ccc2oc(C[C@H]3O[C@@]4(CC[C@H]3C)O[C@H]([C@H](C)C(=O)c3ccc[nH]3)[C@H](C)C[C@H]4C)nc2c1C(=O)O | x | u | u | n[10 µM] | 7.9µM | n
COCCCNC(=O)c1c(NC(=O)c2ccco2)n(Cc2ccccc2)c2nc3ccccc3nc12 | n | n | n | n | 13µM | n
Cc1c(P(=S)(c2ccccc2)c2ccccc2)[n+]2ccccc2n1C | x | n | n | n | 1.3µM | n
C[C@@H]1O[C@@H](O[C@H]2C[C@@H](O)[C@]3(CO)[C@@H]4[C@@H](O)C[C@]5(C)[C@H]([C@@H]6COC(=O)C6)CC[C@@]5(O)[C@H]4CC[C@@]3(O)C2)[C@H](O)[C@H](O)[C@@H]1O | n | x | x | n[1.9 µM] | x | x
CCCC[C@@H]1C[C@H]1C(NP(=O)(c1ccccc1)c1ccccc1)c1ccc(Cl)cc1 (some centres undefined) | x | x | x | n | x | x
